PubChem BioAssay (NCATS)

Target: Catechol O-methyltransferase (Homo sapiens) (UniProt P21964)
Assay: Confirmatory Screen for Target Class Profiling of Small Molecule Inhibitors of Methyltransferases (AID 1745852)
Settings: MTase-Glo luminescence, SAH detection, recombinant enzyme; measured here: COMT max response; stronger effect = lower value

Catechol O-methyltransferase (Homo sapiens), sequence (P21964 whole entry, looked up): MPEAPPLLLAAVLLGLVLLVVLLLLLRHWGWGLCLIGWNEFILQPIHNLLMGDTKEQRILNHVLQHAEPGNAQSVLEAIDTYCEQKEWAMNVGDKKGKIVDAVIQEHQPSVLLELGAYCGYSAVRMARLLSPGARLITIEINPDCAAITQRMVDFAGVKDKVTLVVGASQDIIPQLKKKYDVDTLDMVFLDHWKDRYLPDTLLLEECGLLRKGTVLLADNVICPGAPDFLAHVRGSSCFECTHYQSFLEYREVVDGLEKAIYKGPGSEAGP

First: Cc1ccc(-c2ccc(N)nc2)c2cccnc12
Second: COc1ccc(-c2nnn3c2nc(N2CCOCC2)c2ccccc23)cc1
The activity of the first is lower: -62.1% for the first, -38.9% for the second.

First: COc1cccc(CN2C(=O)c3nc4ccccc4n3CC2(C)C(=O)NC2CCC(C)CC2)c1 (stereo unspecified)
Second: Cc1cc2c(cc3n2CC(C)(C(=O)NC2CCCCCCC2)N(Cc2ccco2)C3=O)o1 (stereo unspecified)
The activity of the first is lower: -5% for the first, -1.76% for the second.

Going from `CCCC1c2cccn2CCN1C(=O)Nc1ccc(Br)cc1` (stereo unspecified) to `CCOC(=O)c1ccc(NC(=O)Cn2c(=O)oc3cc(S(=O)(=O)N4CCCC4)ccc32)cc1`, the activity rises from -7.6% to -7.51%.

Compared with `Cc1nc2c3ccccc3n3c(CCCC(=O)NCCCN(C)Cc4ccccc4)nnc3n2n1`, `CCN1CCN(c2nc3c(S(=O)(=O)c4ccc(Br)cc4)nnn3c3ccccc23)CC1` is higher in activity: -2.29% for the first, 1.75% for the second.

First: CCOC(=O)c1cc2n(n1)CC(C)(C(=O)NCCC(C)C)N(c1ccccc1C)C2=O (stereo unspecified)
Second: CCc1ccc(N2C(=O)c3cc4sccc4n3CC2(C)C(=O)NC2CCCCCC2)cc1 (stereo unspecified)
The activity of the first is higher: 2.78% for the first, -4.01% for the second.

First: COc1ccc(CCNC(=O)c2ccc3c(=O)[nH]c4c(C(=O)NCC5CCCO5)sc(=S)n4c3c2)cc1OC (stereo unspecified)
Second: O=C(Nc1ccccc1)c1cnc2c(c1)N(C(=O)Cc1ccc(O)cc1)CCC2
The activity of the first is lower: -41.4% for the first, -2.13% for the second.

Going from `Cc1ccccc1-c1[nH]nc2ncc(-c3c(C)noc3C)nc12` to `Cn1c(COc2cccc(CN3CCCC3)c2Cl)nnc1C1CC(N)C1` (stereo unspecified), the activity rises from -14.4% to 0.772%.

Compared with `N#Cc1cnc(N2CC3CCC(C2)N3CC(F)(F)F)s1`, `CCC1CCCCN1CCCNC(=O)Cn1ccc2cc(S(=O)(=O)N3CCCCC3)ccc21` (stereo unspecified) is higher in activity: -0.326% for the first, 1.17% for the second.
